The results in this text go back to ChEMBL document CHEMBL3988442, “University of Dundee, Small-Polar-MMV Screening Library” (2021).

Parameters in all cases: scale not given: direction of the effect not stated beside the values
For assay [1], the target named is Protein translocase subunit SecA (Escherichia coli (strain K12)) (UniProt P10408). Nature of the assay: Assay to Identify E. coli SecA ATPase Inhibitors. Type of assay: functional. The settings on record: 30 µM.
For assay [2], the target named is T1, Ubiquitin-activating enzyme e1, putative (Leishmania donovani (strain BPK282A1)) (UniProt E9BSI1).
T1 sequence (whole entry): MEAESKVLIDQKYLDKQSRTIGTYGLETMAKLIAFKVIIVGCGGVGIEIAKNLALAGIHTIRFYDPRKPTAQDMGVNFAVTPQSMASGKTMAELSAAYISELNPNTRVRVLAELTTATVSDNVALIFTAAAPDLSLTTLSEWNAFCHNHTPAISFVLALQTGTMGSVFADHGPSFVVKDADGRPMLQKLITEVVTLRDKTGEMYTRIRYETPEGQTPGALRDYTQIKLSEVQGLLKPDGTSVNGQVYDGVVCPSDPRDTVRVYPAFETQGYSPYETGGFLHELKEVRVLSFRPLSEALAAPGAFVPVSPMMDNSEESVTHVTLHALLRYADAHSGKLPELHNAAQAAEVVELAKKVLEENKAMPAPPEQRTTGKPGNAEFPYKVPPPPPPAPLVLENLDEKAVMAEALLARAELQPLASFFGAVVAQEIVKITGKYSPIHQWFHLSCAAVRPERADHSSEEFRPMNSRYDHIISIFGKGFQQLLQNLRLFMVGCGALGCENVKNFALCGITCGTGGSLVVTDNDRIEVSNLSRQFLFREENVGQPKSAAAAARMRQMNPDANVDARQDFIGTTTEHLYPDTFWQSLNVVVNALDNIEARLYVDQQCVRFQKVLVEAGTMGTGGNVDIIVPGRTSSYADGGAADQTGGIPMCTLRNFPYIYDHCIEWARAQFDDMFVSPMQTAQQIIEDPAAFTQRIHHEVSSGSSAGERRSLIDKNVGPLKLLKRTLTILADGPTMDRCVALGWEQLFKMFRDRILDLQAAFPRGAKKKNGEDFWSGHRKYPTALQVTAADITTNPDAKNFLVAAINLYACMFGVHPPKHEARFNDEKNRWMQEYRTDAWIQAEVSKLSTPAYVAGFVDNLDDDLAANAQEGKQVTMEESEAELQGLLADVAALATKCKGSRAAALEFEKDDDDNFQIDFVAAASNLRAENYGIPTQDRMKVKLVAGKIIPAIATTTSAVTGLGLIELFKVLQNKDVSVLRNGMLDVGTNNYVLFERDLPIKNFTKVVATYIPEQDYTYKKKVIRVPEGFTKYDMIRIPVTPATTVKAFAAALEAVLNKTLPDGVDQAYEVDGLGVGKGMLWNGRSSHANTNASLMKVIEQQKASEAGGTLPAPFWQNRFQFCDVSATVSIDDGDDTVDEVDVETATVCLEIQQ
The assay is described as follows: Leishmania donovani Ubiquitin Activating Enzyme (LdE1). In kind it is functional. As to conditions: 30 µM.

Assay [3] addresses AMP-activated protein kinase, AMPK (Homo sapiens) (UniProt P54646+O43741+P54619+Q9UGJ0+Q9Y478+Q13131+Q9UGI9). The assay is described as follows: AMP-dependent Kinase enzyme assay. An in vitro enzyme assay that detects ADP turnover that is directly proportional to AMPK activity. This uses naive AMPK that is activated during the assay with MK-8722. Type of assay: functional. As to conditions: 30 µM.

For assay [4], the target named is Sialic acid-binding Ig-like lectin 9 (Homo sapiens) (UniProt Q9Y336). Nature of the assay: Hs-Siglec9 ALPHAscreen SOP 20170721. The settings on record: 10 µM. On the technique in general: Alpha assays give light when donor and acceptor beads are brought close together.
Assay [5] deals with Trypanosoma cruzi. Nature of the assay: Trypanosoma cruzi phosphomannomutase and mannose-1-phosphate guanylyltransferase assay. In kind it is functional. The settings on record: 10 µM.
Assay [6] concerns the target T2, Arginase-2, mitochondrial (Homo sapiens) (UniProt P78540).
T2 sequence (whole entry): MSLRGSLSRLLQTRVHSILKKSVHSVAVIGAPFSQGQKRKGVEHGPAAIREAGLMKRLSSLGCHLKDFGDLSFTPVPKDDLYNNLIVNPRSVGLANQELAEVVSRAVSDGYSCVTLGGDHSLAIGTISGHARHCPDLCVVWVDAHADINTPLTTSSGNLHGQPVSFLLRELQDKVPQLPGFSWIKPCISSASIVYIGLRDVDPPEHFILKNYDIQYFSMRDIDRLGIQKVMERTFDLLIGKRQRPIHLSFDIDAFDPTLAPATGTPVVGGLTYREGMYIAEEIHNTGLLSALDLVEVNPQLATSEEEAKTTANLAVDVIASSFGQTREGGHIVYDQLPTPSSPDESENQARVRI
Nature of the assay: in vitro enzyme assay to detect the production of urea directly proportional to the activity of Arginase II. Also: in the data most compounds retested in dose-response had high values. Type of assay: functional. As to conditions: 33.3 µM.

In assay [7] the target is T3, Proteasome subunit beta (Trypanosoma cruzi) (UniProt O96673).
T3 sequence (whole entry): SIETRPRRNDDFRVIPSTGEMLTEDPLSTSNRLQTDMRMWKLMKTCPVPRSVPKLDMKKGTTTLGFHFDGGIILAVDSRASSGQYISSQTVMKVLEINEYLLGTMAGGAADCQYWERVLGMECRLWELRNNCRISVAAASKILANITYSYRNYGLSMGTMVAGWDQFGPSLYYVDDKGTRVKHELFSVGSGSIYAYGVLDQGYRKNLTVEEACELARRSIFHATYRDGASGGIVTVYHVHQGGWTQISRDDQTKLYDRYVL
Nature of the assay: Trypanosoma cruzi proteasome chymotrypsin-like activity (TcProtChymo) assay. Also: in the data most compounds retested in dose-response had high values. In kind it is functional. As to conditions: 9.37 µM.

Assay [8] is filed under the species Homo sapiens. Nature of the assay: To identify inhibition of the IFN signalling (Jak-Stat) pathway via expression of an eGFP reporter gene under the control of an IFN-stimulated response element (ISRE) containing MxA promoter. The settings on record: 30 µM. In kind it is functional.
The target of assay [9] is T4, Tyrosyl-tRNA synthetase, putative (Trypanosoma cruzi (strain CL Brener)) (UniProt Q4DSP6).
T4 sequence (whole entry): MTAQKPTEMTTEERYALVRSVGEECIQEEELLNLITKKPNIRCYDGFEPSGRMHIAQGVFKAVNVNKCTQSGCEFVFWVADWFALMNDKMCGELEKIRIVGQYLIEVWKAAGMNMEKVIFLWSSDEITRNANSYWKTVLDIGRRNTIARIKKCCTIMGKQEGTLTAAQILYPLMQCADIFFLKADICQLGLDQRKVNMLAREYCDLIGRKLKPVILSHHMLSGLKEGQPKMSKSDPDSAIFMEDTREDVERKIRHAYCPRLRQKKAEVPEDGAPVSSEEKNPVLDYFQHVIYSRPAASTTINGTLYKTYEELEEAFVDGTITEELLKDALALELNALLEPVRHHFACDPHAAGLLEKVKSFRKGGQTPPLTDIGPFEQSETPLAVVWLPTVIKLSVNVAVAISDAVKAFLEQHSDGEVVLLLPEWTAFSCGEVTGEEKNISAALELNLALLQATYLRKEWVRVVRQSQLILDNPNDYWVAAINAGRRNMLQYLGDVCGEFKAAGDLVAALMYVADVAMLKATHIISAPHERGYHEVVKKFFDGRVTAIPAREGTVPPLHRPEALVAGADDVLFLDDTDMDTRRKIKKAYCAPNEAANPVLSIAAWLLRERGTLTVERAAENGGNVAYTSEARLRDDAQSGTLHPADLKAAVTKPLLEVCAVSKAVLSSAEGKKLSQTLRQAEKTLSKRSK
The assay is described as follows: Trypanosoma cruzi tyrosyl tRNA synthetase (TcYRS) _High Tyrosine SOP. Also: in the data most compounds retested in dose-response had high values. In kind it is functional. As to conditions: 30 µM.

The target in assay [10] is T4, Tyrosyl-tRNA synthetase, putative (Trypanosoma cruzi (strain CL Brener)). Nature of the assay: Trypanosoma cruzi tyrosyl tRNA synthetase (TcYRS) SOP. Type of assay: functional. As to conditions: 30 µM.
Assay [11] deals with Chromo domain-containing protein 1 (Saccharomyces cerevisiae (strain ATCC 204508 / S288c) (Baker's yeast)) (UniProt P32657). The assay is described as follows: ScCHD-1 Enzyme Inhibition Assay. Also: in the data most compounds retested in dose-response had high values. In kind it is functional. The settings on record: 30 µM.

For some of these results: Measured potencies and affinities stand elsewhere.

Chain of Protein translocase subunit SecA (Escherichia coli (strain K12)) (P10408 whole entry): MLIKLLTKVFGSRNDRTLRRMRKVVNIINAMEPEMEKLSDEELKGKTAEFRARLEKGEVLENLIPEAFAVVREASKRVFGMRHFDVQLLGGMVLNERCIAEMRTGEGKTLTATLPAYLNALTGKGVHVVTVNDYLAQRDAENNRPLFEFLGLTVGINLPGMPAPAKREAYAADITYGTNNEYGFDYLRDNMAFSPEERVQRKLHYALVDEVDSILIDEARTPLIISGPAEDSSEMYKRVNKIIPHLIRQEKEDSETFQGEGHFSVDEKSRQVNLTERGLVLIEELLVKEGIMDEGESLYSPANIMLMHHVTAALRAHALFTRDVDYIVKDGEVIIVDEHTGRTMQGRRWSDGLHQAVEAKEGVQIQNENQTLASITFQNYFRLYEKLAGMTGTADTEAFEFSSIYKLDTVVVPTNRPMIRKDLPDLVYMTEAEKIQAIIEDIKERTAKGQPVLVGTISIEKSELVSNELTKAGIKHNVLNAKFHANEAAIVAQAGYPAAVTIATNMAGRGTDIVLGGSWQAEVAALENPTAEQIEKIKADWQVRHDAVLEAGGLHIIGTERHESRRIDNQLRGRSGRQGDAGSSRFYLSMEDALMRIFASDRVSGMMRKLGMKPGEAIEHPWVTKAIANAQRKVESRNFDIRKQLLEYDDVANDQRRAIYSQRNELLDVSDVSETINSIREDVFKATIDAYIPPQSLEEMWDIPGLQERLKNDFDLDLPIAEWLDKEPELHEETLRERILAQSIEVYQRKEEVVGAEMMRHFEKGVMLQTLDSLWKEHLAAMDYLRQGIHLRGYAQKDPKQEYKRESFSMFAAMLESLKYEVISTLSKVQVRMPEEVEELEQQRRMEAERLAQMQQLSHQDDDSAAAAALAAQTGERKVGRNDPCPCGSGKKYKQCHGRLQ
Chain of Sialic acid-binding Ig-like lectin 9 (Homo sapiens) (Q9Y336 whole entry): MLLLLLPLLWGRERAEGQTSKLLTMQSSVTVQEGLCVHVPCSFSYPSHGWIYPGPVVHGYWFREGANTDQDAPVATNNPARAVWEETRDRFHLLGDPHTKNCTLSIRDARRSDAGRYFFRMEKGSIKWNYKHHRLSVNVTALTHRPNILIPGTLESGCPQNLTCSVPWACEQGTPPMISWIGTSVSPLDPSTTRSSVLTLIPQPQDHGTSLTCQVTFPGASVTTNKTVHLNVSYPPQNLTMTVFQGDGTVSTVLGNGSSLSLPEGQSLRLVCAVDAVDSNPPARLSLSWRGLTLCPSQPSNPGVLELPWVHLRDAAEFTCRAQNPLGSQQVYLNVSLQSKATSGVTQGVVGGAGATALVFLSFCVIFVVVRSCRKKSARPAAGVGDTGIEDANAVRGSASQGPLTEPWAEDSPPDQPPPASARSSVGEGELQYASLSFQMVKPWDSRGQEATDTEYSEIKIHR
Chain of Chromo domain-containing protein 1 (Saccharomyces cerevisiae (strain ATCC 204508 / S288c) (Baker's yeast)) (P32657 whole entry, the tested form may be a part): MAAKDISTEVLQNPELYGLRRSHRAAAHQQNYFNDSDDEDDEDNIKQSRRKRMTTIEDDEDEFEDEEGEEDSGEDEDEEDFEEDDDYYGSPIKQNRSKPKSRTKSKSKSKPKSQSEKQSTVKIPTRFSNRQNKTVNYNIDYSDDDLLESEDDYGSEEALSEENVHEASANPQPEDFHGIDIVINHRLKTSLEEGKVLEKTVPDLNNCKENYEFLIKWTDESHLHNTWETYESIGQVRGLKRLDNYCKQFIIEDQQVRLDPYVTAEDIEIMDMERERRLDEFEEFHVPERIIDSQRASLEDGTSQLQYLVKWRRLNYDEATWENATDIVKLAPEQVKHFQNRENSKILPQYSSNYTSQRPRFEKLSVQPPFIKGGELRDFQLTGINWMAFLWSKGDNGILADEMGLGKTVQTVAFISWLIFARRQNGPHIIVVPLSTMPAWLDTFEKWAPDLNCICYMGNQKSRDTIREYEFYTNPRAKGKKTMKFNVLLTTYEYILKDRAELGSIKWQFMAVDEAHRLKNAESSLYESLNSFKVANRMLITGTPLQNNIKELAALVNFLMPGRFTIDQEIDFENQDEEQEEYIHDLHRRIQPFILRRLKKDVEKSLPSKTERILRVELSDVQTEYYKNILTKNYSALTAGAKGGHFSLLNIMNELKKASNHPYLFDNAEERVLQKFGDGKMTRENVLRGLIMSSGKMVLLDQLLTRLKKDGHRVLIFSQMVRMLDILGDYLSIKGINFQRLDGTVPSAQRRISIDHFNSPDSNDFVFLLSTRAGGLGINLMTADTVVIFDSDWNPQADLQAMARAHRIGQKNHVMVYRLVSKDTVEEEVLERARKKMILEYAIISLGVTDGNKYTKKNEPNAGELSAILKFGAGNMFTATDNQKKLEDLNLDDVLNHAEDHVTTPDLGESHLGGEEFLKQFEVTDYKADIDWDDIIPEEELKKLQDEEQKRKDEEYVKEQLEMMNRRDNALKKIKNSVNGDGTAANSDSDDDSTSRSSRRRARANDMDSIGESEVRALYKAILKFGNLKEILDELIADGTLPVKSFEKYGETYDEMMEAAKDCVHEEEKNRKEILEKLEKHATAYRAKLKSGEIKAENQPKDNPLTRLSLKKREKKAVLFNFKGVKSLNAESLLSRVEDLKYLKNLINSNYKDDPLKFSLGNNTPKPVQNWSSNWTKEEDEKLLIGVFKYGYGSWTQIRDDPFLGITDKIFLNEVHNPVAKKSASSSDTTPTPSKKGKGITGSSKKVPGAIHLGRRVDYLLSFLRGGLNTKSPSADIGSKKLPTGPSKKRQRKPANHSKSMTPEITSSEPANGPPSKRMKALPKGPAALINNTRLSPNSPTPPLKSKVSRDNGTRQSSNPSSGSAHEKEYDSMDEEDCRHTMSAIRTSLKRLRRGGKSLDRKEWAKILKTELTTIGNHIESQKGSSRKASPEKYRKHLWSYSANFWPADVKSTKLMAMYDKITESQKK

`CNC1CCCN(Cc2noc(C3CC3)n2)C1` (stereo unspecified): the Percent Effect was 0.64% in assay [1]; -5.41% in assay [2]; -3.33% in assay [3]; -1.4% in [4]; -0.193% in [5]; -0.476% in assay [6]. The Percent Effect is 1.9% in assay [7]; -1.86% in assay [8]; 1.59% in assay [9]; 0% in [10]; 0.831% in assay [11].

As for `Cc1ccc(NC(=O)c2n[nH]c(-n3cnnc3)n2)cc1C`, the Percent Effect in assay [1] is -5.16%; in [2] it was 9.33%; in assay [3] it was -5.75%; in [4], -2.63%; in assay [5], 4.32%; in assay [6], 21.6%. The Percent Effect in [7] is -10.7%; in assay [8], -2.17%; in [9] it was 8.47%; in assay [10] it was 10.3%; in assay [11], -18.6%.

Turning to `CN(C)C(=O)N1CCc2c(nnn2C)C1COCc1ccccc1` (stereo unspecified), the Percent Effect in assay [1] was -4.49%; in [2], 21.3%; in assay [3], -8.1%; in [4] it was -0.726%; in [5] it was 5.21%; in [6], -42.1%. For the same compound, the Percent Effect in [7] was 13.7%; in assay [8] it was -0.202%; in [9] it was 7.29%; in assay [10] it was 27.5%; in assay [11] it was -6.92%.

Turning to `C=C1c2ccccc2C(=O)N1CCC(=O)N1CCNC(=O)C1`, the Percent Effect in assay [1] is -2.89%; in assay [2] it was 15.8%; in assay [3] it was -1.19%; in [4] it was 3.39%; in assay [5], -2.07%; in assay [6], 6.51%. Moreover, the Percent Effect in assay [7] was 29.6%; in [8] it was -7.94%; in assay [9], 6.37%; in assay [10] it was 17.1%; in [11], -3.42%.

On to `Cc1noc(C)c1C1CCCN1C(=O)CN1CC2(CCNCC2)OC1=O` (stereo unspecified), for which the Percent Effect in assay [1] was -6.39%; in [2], 0%; in assay [3], 4.75%; in assay [4] it was 9.41%; in assay [5], -1.35%; in assay [6], -3.81%. In addition, the Percent Effect in assay [7] is 6.9%; in assay [8] it was -4.21%; in [9] it was 3.7%; in assay [10], 0%; in [11], -4.34%.

In the case of `Cc1cccc(-c2nc(CN3CCCCC3Cn3cncn3)no2)c1` (stereo unspecified), the Percent Effect in assay [1] is -1.65%; in assay [2] it was -5.26%; in assay [3], 5.98%; in assay [4], 4.13%; in [5], 3.19%; in assay [6], 3.45%. The Percent Effect in [7] was 2.34%; in assay [8], -0.995%; in assay [9], 7.35%; in [10], 0%; in assay [11], 6.07%.

For the compound `CNC(=O)CS(=O)(=O)C1CCN(S(=O)(=O)c2ccccc2Br)CC1`, the Percent Effect was 1.17% in assay [1]; 0% in [2]; 4.03% in [3]; 13.4% in [4]; 4.5% in assay [5]; 5.46% in assay [6]. Also, the Percent Effect is 2.31% in assay [7]; 26.1% in assay [8]; 1.07% in [9]; 2.5% in assay [10]; -0.751% in assay [11].

For `O=C([C@@H]1COC[C@H]2CN(C3CCOCC3)C[C@H]21)N1CCCCO1`, the Percent Effect is 0.287% in assay [1]; 13.3% in [2]; -0.78% in assay [3]; -8.11% in assay [4]; 0.386% in assay [5]; -46.4% in assay [6]. Also, the Percent Effect is 6.67% in [7]; 7.44% in assay [8]; 2.08% in [9]; 20% in assay [10]; -6.62% in assay [11].

Take `c1csc(-c2nc(CN3CCCC3Cn3cncn3)co2)c1` (stereo unspecified): the Percent Effect was -2.28% in assay [1]; -5.48% in [2]; -7.9% in [3]; 1.3% in assay [4]; 6.86% in assay [5]; -3.18% in assay [6]. The Percent Effect in [7] was 5.68%; in assay [8] it was -9.88%; in [9], 2.15%; in [10], 5%; in [11], -3.71%.

For `CCc1noc(C)c1C(=O)N(C)Cc1ncc(C)c(OC)c1C`, the Percent Effect in [1] was -5.87%; in [2], 10.4%; in assay [3], 5.05%; in [4], -5.08%; in [5], 6.76%; in [6], 2.32%. In addition, the Percent Effect in [7] is 7.36%; in assay [8], 7.84%; in [9] it was 8.57%; in assay [10], 18.8%; in [11] it was -14.6%.

As to `COc1ccc(CN2CCc3ncnc(C4CCOC4)c3CC2)cc1` (stereo unspecified), the Percent Effect in [1] is -3.47%; in [2], 5.33%; in [3] it was -1.49%; in [4], -6.97%; in [5], 5.41%; in assay [6] it was -40.3%. The Percent Effect in [7] was 5.13%; in assay [8], 13.6%; in assay [9] it was 0%; in assay [10], 7.5%; in assay [11], -7.3%.
